# sEH inhibitor: inhibitors of human soluble epoxide hydrolase | hit rate 0.34% among 91,000 | AID 707 | inhibition, % at 2 µM | recombinant human sEH enzymatic activity assay | P34913; in the data active = inhibition above about 80%
# Target sequence (P34913 whole entry, looked up): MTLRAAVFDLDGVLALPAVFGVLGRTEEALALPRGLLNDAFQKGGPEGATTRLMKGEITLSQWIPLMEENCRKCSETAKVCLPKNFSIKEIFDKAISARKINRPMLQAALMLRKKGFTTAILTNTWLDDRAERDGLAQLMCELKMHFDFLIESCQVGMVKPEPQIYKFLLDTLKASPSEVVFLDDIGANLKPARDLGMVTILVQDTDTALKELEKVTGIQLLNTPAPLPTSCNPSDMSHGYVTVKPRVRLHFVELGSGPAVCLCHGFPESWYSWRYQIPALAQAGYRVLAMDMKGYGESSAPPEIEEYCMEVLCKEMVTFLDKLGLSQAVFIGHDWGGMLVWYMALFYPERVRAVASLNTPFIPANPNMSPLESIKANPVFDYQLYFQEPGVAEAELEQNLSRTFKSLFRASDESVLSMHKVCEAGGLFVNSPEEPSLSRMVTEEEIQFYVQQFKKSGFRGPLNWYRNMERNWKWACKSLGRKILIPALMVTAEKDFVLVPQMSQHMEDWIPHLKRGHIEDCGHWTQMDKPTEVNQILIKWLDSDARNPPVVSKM
# EphB4 ephrin blk: blocks human EphB4 binding to ephrin-B2 | inhibition, % at 7 µM | P54760 | hit rate 0.15% among 97,000 | EphB4 LBD / TNYL-RAW-Alexa532 peptide, fluorescence polarization;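 active = inhibition above the screen-wide mean inhibition plus 3 SD, cut at about 15% in these data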;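 note: 0% = DMSO wells and 100% = excess unlabeled TNYL-RAW peptide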
# PTPN22 inh 2: LYP (human) phosphatase inhibition; Q9Y2R2; recombinant LYP catalytic domain, DiFMUP fluorescence; inhibition, % at 2 µM; hit rate 0.21% among 96,000;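 active = inhibition at 2 µM at or above a set limit, the screen mean plus 3 SD, cut at about 24% in these data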;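 note: 0% = DMSO with enzyme and 100% = enzyme fully blocked by orthovanadate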
# PLAP act: activators of human placental alkaline phosphatase; P05187; purified PLAP enzyme, luminescent substrate read-out; stronger effect = higher value; activation fold at 20 µM; hit rate 1.2% among 96,000; in the data active = activation fold above about 2
# sEH act: increases human soluble epoxide hydrolase activity; purified human sEH enzymatic activity, activator screen; P34913; activation, % at 2 µM; AID 717; hit rate 0.04% among 91,000; in the data active = activation above about 37%
# PTPN22 act: activators of human LYP (PTPN22) phosphatase | recombinant LYP, DiFMUP fluorescence; 0 = plate median, 100 = signal doubled | activation, % at 2 µM | hit rate 0.11% among 96,000 | AID 697;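 active = activation at 2 µM above a set limit, the mean plus 5 SD, cut at about 37% in these data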
# Starred values were filed as active, the others as inactive; · = no result shown. Compounds with a hit are over-represented: about 1.6% of the library has one in this group of screens.
SMILES,sEH inhibitor,EphB4 ephrin blk,PTPN22 inh 2,PLAP act,sEH act,PTPN22 act
CN(CC(=O)NCc1cccc(F)c1)C(=O)c1ccco1,0.6,-4.9,-10.5,0.9,0.6,7.2
Cc1ccc(S(=O)(=O)N2CCC(C(=O)NCCc3ccccc3)CC2)cc1,8.7,-8.0,-12.1,0.8,-10.4,13.3
CCOC(=O)c1ccc(NC(=S)NCC(O)c2ccccc2)cc1 (stereo unspecified),15.1,16.9*,9.8,1,-13.4,-6.3
Cc1cc(C)cc(NC(=O)NC2CCN(CC(=O)Nc3c(C)cc(C)cc3C)CC2)c1,76.9,6.2,7.5,·,-76.0,-7.3
COC(=O)c1ccc(CSc2nc3ccc(Cl)cc3[nH]2)o1,32.6,-4.7,-3.2,1.7,-31.7,-0.3
Cc1ccc(S(=O)(=O)N2CCC(C(=O)N[C@H](C(=O)NC3CCS(=O)(=O)C3)C(C)C)CC2)cc1 (stereo partly specified),2.3,-3.6,8.5,1.1,-5.2,-10.4
CN1CCN(CP(=O)(N2CCOCC2)N2CCOCC2)CC1,-1.0,1.5,4.1,0.9,-0.4,-5.1
Cc1ccc(S(=O)(=O)N2CCC(C(=O)N3CCC[C@H]3C(=O)NC3CCS(=O)(=O)C3)CC2)cc1 (stereo partly specified),-6.0,1.0,-5.8,2*,7.8,3.2
C=CCNC(=O)c1ccccc1Cl,-0.4,0.5,4.8,1.3,-1.8,-6.3
C=CCn1c(Cc2nc3ccccc3[nH]2)n[nH]c1=S,17.8,0.6,-5.3,2*,-19.8,8.0
Nc1[nH]nc2nc(N3CCCC3)nc(-c3ccccc3)c12,·,·,·,2*,·,·
CCOc1ccc(-c2[nH]ncc2Oc2ccccc2OC)c(O)c1,18.4,-9.0,9.6,·,-18.0,-12.5
Cc1cc(N2CCN(c3nc(N4CCOCC4)nc4ccccc34)CC2)c2ccccc2n1,-13.7,-3.7,-40.8,·,11.6,39.0*
O=C(c1ccco1)N1CCN(CC(O)COc2ccc3oc4ccccc4c3c2)CC1 (stereo unspecified),-5.0,0.4,2.8,1.2,4.5,-3.4
Cc1csc2c(C#N)c(=O)c3c(n12)CCC3,-2.7,5.4,-6.9,1,3.3,5.7
CCCc1cc(=O)[nH]c(SCc2cc(C(=O)OC)c(C)o2)n1,0.2,-9.0,-13.9,1.4,0.0,12.3
Cc1cc(N)n(-c2ccc3ccccc3c2)n1,·,3.9,-5.8,1,·,2.3
CC1CCCN(S(=O)(=O)c2ccc(C(=O)Nc3nnc(-c4ccccc4Cl)o3)cc2)C1 (stereo unspecified),82.5*,-2.0,8.8,1.4,-82.5,-10.0
COc1ccc(-c2nc(SCC(=O)Nc3cc(C)on3)n[nH]2)cc1,-7.6,-1.0,7.3,2.1*,9.2,-8.5
Cc1ccc(S(=O)(=O)N2CCC(C(=O)NCCN3CCCCCC3)CC2)cc1,10.3,0.4,0.7,2.1*,-6.8,3.2
O=C(Cn1nc(C(F)F)cc1C(F)F)NNC(=S)Nc1ccc(F)cc1,-12.5,-2.3,1.1,2.4*,14.6,1.8
Cc1cc(C)n(CC(O)COc2ccc(OCC(O)Cn3nc(C)cc3C)cc2)n1 (stereo unspecified),-13.5,0.0,-9.0,·,17.2,9.5
COC(=O)c1sccc1NC(=O)c1ccc(Br)s1,0.1,2.4,8.3,1.2,1.8,-5.5
COc1cc(C(Nc2ccccn2)c2ccc3ccc(C)nc3c2O)cc(OC)c1O (stereo unspecified),·,8.2,-6.2,2*,·,3.7
CC(C)C(CCNC(=O)CC(Cc1ccccc1)c1ccco1)c1ccco1 (stereo unspecified),46.0,0.0,24.1*,1.2,-46.2,-21.2
SMILES,sEH inhibitor,EphB4 ephrin blk,PTPN22 inh 2,PLAP act,sEH act,PTPN22 act
c1coc(Cn2c(SCc3nc4ccccc4[nH]3)nnc2-c2cccs2)c1,-10.1,-11.9,-10.5,2.1*,11.9,9.9
Cc1cc(SCC(=O)N/N=C/c2ccc(O)c(O)c2O)c(C)cc1Br,-3.9,0.5,57.4*,2.2*,1.8,-56.6
COc1cc(/C=N/n2c(SC)nnc(C(C)(C)C)c2=O)ccc1O,7.2,-1.9,7.5,0.9,-5.7,-8.0
COCCOC(=O)C1=C(C)NC(=O)N(C(C)=O)C1c1ccc(Cl)cc1 (stereo unspecified),-11.8,4.5,-5.8,1,11.8,5.0
CCOc1ccc(-c2[nH]ncc2-c2ccc(OC)c(OC)c2)c(O)c1,-10.8,-5.0,7.4,2.7*,11.5,-8.0
C/C(O)=C(\C#N)c1nc2ccccc2[nH]1,-31.4,-0.6,7.6,1,29.2,-7.9
CCOC(=O)Cc1csc(NC(NC(=O)OCC)(C(=O)OCC)C(F)(F)F)n1 (stereo unspecified),-4.3,4.1,-7.1,·,7.5,6.4
Cc1csc(NC(=O)C(CC(C)C)NS(=O)(=O)c2ccc3c(c2)oc(=O)n3C)n1 (stereo unspecified),·,2.0,-2.0,2.3*,·,-0.8
CCC(=O)NC(=S)Nc1cccc(Cl)c1N1CCCCC1,-4.9,2.3,6.7,1.1,7.0,-3.0
COc1ccc(NC(=O)N2CCN(c3cccc(C(F)(F)F)c3)CC2)cc1,19.4,2.5,-0.5,0.9,-20.8,-3.8
CCCCn1c(CCn2nc(C)c(Br)c2C)n[nH]c1=S,-5.7,-6.8,4.2,2.1*,7.7,-1.4
Cc1cc(C(=O)NNC(=S)NCC2CCCO2)cs1 (stereo unspecified),6.3,-8.5,-0.9,2.2*,-5.7,3.4
CC1CC(C)CN(S(=O)(=O)c2ccc(C(=O)Nc3nnc(-c4cccs4)o3)cc2)C1 (stereo unspecified),15.7,-1.2,-5.6,1.1,-14.6,2.4
CC1CCCCN1C(=O)CSc1nnc(-c2ccc(Cl)s2)o1 (stereo unspecified),2.4,1.2,5.1,1.2,1.1,-4.9
O=C(Nc1ccc2c(c1)OCO2)c1ccc2nc[nH]c2c1,6.8,3.4,19.8,2*,-7.2,-17.0
Nc1nc(SCC(=O)Nc2ccccc2Sc2ccccc2)n[nH]1,8.6,-0.7,-2.8,2.3*,-8.8,3.5
CCn1c(SCC(=O)Nc2nc(-c3ccc(C)cc3)cs2)nnc1-c1ccccc1,-10.7,4.6,3.9,1.2,8.1,-4.8
COc1ccc(-c2cc(-c3ccccc3O)[nH]n2)cc1OC,-5.4,-9.0,-4.8,2.8*,6.9,2.2
O=C(CCCSc1nnnn1-c1cccc2ccccc12)c1ccc(F)cc1,-12.6,-4.6,-3.3,1,15.2,6.3
COc1ccccc1Nc1ncnc2nc[nH]c12,-21.3,-7.8,-2.5,2*,22.3,0.0
COc1cc(NS(=O)(=O)c2ccc(N/C=C(\C#N)c3nc4cc(Cl)ccc4o3)cc2)nc(OC)n1,-10.8,-0.3,3.9,2.1*,12.9,-1.1
COc1ccccc1NC(=O)N1CCc2[nH]c3ccc(Cl)cc3c2C1,-10.6,3.3,-21.5,1,11.8,26.5
CCc1cc(-c2[nH]ncc2-c2ccc3c(c2)OCO3)c(O)cc1O,·,·,·,2.5*,·,·
Clc1ccc(Cc2nc(-c3cccnc3)no2)cc1,2.4,0.7,-2.6,1,-0.2,6.1
COc1ccc(C2(O)CCN(C(=O)NC3CCCCC3)CC2)cc1,37.4,-3.8,-17.0,1,-38.7,15.3
